Our source for the inhibition values is PubChem BioAssay AID463187 (University of Pittsburgh Molecular Library Screening Center, 2010).

Out of some 220,000 compounds screened, about 1,500 (0.68%) were called active. Many of the other results were omitted from the sample, so actives are more common in it than they were. A number with no mark means an inactive call.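 How the source made its calls: active means Hck-Nef kinase inhibition above about 50% (limit read from the data); inactive means inhibition below that limit.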

Sequence of Tyrosine-protein kinase HCK (Homo sapiens) (P08631 whole entry, looked up): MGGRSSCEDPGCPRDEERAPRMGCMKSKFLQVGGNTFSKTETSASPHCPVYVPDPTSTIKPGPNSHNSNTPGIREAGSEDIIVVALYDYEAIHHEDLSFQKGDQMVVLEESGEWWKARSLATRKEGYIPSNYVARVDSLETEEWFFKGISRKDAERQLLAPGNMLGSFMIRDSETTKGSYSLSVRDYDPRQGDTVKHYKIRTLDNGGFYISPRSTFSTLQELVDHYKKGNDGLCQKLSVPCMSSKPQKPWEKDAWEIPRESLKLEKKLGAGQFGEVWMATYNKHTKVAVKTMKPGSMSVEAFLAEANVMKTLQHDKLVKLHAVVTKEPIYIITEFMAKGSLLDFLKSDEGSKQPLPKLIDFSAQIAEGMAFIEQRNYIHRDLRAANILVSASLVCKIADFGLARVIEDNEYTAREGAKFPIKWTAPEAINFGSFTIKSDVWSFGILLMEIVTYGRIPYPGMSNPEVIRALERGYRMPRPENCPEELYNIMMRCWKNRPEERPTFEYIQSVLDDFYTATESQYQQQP

This assay concerns the target Tyrosine-protein kinase HCK (Homo sapiens) (UniProt P08631). Briefly: inhibitors of Nef-activated human Hck kinase, primary screen, biochemical, Z-Lyte FRET, 384-well, Hck-YEEI (AID 463187).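 Further: 0% = DMSO with Hck plus Nef and 100% = Hck alone without Nef.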 Conditions: Recombinant Hck-YEEI plus Nef, Z-Lyte FRET kinase assay; at 20 µM; stronger effect = higher value.
As to `O=C1NC(=O)N(Cc2ccco2)C(=O)/C1=C\c1cccn1CCOc1ccccc1`, the inhibition was 27.2%.
Next, `O=C(N/N=C/c1c(O)n(Cc2ccccc2)c(=O)[nH]c1=O)c1ccccc1`: 1.83%; `COc1cccc(N2C(=O)NC(=O)/C(=C\c3ccc([N+](=O)[O-])s3)C2=O)c1`: 92.8% (active).
As to `Cc1cc(/C=C2/C(=O)NC(=O)N(Cc3ccco3)C2=O)c(C)n1-c1ccc(C(=O)O)cc1`, the inhibition is 49.2%.
The result for `COc1cc(Cn2c(N)c(C(=O)NCc3ccco3)c3nc4ccccc4nc32)cc(OC)c1OC` reads 66.7% (active); that for `CNC(=O)O/N=C(\N)Cc1csc2ccccc12`, 13.9%.
For the compound `CSc1nc2ccc(C)cc2c(=O)n1-c1cccnc1`, the inhibition is 4.59%.
The result for `O=C1NC(=O)N(Cc2ccco2)C(=O)/C1=C\c1ccc(-c2ccc(F)cc2)o1` reads 59.4% (active).
The result for `CCOC(=O)c1c(N)n(Cc2ccccc2)c2nc3ccccc3nc12` reads 9.2%; that for `CCOC(=O)c1c(N)n(CCN2CCOCC2)c2nc3ccccc3nc12`, -2.81%; that for `Cc1cccc(N2C(=O)NC(=O)/C(=C\c3cnn(-c4ccccc4)c3)C2=O)c1`, 5.24%.
In the case of `O=C1NC(=O)N(c2ccccc2)C(=O)/C1=C/c1ccc([N+](=O)[O-])s1`, the inhibition is 20.3%.
With `O=C(Cn1c(=O)n(CC2CS2)c2ccccc21)N1CCCCC1` (stereo not given), the inhibition was -9.69%.
Consider `CC1=C(C(=O)Nc2ccccc2)S(=O)(=O)CCO1`, for which the inhibition is 26.8%.
In the case of `Cc1cccc(NC(=O)OC2CN3CCC2CC3)c1` (stereo not given), the inhibition is 13.5%.
